Source: PubChem BioAssay
An excerpt weighted towards active compounds, which were near 3.9% of everything screened.
PLC-beta3 inh: inhibitors of human phospholipase C beta3; AID 720704; inhibition, % at 12.2 µM; Purified PLC-beta3, fluorogenic substrate, fluorescence; Q01970; 370,000 compounds, 0.18% hits; in the data active = inhibition above about 11%;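 note: 0% = median of compound wells on plate and 100% = full blocker control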
Target sequence (Q01970 whole entry, looked up): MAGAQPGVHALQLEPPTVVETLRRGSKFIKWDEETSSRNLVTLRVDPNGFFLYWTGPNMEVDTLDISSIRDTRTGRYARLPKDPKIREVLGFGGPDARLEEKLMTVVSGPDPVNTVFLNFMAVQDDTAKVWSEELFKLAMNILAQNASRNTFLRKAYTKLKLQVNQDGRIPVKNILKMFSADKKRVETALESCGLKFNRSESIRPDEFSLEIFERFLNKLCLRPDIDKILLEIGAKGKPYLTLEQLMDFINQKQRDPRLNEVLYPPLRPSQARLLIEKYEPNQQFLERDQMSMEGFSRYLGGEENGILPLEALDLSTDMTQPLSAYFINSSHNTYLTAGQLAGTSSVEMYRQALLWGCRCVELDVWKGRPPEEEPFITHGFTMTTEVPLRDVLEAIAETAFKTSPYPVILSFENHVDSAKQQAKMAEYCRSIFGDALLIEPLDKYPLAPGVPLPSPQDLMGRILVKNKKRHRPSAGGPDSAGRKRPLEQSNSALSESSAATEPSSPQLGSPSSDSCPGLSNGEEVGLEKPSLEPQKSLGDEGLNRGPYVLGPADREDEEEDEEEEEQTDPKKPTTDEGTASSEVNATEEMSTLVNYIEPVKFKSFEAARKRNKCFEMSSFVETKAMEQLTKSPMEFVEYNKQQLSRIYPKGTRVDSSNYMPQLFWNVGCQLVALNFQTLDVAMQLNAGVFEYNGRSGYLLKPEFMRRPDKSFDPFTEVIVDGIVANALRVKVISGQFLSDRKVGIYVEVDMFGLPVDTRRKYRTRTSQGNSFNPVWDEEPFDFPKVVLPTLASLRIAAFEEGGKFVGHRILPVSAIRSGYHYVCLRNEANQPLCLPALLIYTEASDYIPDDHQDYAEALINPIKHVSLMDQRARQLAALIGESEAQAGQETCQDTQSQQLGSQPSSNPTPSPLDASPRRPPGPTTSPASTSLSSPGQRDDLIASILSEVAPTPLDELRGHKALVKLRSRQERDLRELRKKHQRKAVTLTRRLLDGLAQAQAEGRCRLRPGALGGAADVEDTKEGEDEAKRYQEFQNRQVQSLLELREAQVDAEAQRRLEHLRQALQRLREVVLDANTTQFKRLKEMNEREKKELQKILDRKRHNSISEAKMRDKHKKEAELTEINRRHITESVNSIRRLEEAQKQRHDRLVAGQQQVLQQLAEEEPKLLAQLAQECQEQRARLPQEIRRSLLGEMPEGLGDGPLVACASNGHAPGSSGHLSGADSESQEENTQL
PLC-gamma1 inh: inhibitors of human phospholipase C gamma1; purified PLC-gamma1, fluorogenic substrate, fluorescence; inhibition, % at 12.2 µM; 370,000 compounds, 0.84% hits; AID 720700; in the data active = inhibition above about 9.5%
Yeast superoxide: caloric restriction mimetics inhibiting age-related superoxide in yeast; S. cerevisiae aged cells, superoxide DHE fluorescence; active compounds read low; superoxide response (% of plate mean), % at 10 µM; 330,000 compounds, 0.18% hits; AID 2690;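 active = superoxide response under a set limit, about three screen SD below normal, cut at about 65% in these data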;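 note: yeast aged for seven days with compound at 30 °C before DHE staining; 100% = average MFI of all compound-treated wells on the plate with controls excluded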
HIF act: HIF pathway transcriptional activation | activation, % at 7.5 µM (by protocol) | U2OS HRE-luciferase reporter, luminescence; normalized: DMSO 0%, desferrioxamine 100% | AID 1910 | 300,000 compounds, 0.32% hits;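 active = mean activation of at least 10% of the iron chelator positive control signal, with at least half of replicates also reaching 10%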
AHR activator: activates the human aryl hydrocarbon receptor | AHR-responsive luciferase reporter cells, luminescence | activation, % at 5 µM | 320,000 compounds, 2.5% hits; in the data active = activation above about 47%;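 note: 0% = vehicle wells and 100% = reference agonist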
sPLA2-III inh: Blocks human group III sPLA2 activity. 370,000 compounds, 0.56% hits. AID 743126. inhibition, % at 12.2 µM. QFRET BODIPY PC-A2 liposome hydrolysis, fluorescence. Q9NZ20;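 active = inhibition above mean plus 3 SD of compounds lying within the high and low control bounds, cut at about 19% in these data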;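 note: 0% = median of test compound wells and 100% = no enzyme DMSO wells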
Active calls of the source: *; x = not tested or not shown.

SMILES	PLC-beta3 inh	PLC-gamma1 inh	Yeast superoxide	HIF act	AHR activator	sPLA2-III inh
CN(c1ccc(F)cc1)S(=O)(=O)c1ccc(Cl)c(C(=O)NC2(C)CCS(=O)(=O)C2)c1 (configuration not stated)	-7	1	141	x	-1	6
CCN(CC)C(=O)c1[nH]cnc1C(=O)Nc1cccc(C)c1	3	2	97	x	54*	5
CCCCCCCCN1C(=O)[C@@H](CC(=O)N2CCCCC2)C[C@@]2(C(=O)OC)C1=C[C@H](C1CCCC1)O[C@@H]2C	4	1	x	x	x	1
O=C(Nc1cccc(Cl)c1)c1csc(-c2ccccc2)n1	3	1	89	1	93*	-7
CC(C)(C)NC(=O)c1cc(-c2ccc3c(c2)OCO3)nc2ccccc12	-179	-102	88	0	70*	2
COc1cc(OC)cc(C(=O)NCCCNC(=O)c2ccccn2)c1	-9	-1	115	0	16	5
COc1ccccc1NC(=O)c1ccccc1C(=O)O	1	-3	113	0	1	8
